# Experimental data from article PMC12350791.
# Experiments:
# [1] = target: ATP-dependent RNA helicase DDX24 (UniProt Q9GZR7); assay: cross-linking mass spectrometry
# [2] = target: Spectrin alpha chain, non-erythrocytic 1 (UniProt Q13813); assay: cross-linking mass spectrometry
# [3] = target: T1, Twinfilin-2 (UniProt Q6IBS0); assay: cross-link between two proteins; cross-linking mass spectrometry
# T1 sequence: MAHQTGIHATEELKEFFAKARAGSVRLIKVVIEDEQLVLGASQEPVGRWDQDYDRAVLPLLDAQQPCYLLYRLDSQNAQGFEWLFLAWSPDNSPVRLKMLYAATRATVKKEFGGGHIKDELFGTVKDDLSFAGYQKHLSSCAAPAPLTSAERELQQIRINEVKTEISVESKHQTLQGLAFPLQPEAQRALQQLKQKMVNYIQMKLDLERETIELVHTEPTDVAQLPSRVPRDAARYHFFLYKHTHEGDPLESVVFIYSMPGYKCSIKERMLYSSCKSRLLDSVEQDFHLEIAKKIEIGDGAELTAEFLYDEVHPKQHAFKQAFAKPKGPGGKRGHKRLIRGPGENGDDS
# [4] = target: Superkiller complex protein 8 (UniProt Q9GZS3); assay: as above
substance,measurement,setting,value
"Large ribosomal subunit protein eL20, Q02543",listed as a hit,[1],yes
"Actin, cytoplasmic 1, P60709",listed as a hit,[2],yes
same,listed as a hit,[3],yes
"RNA polymerase-associated protein CTR9 homolog, Q6PD62",listed as a hit,[4],yes
